This is an account of results in PubChem BioAssay (NCATS).

What all share (assay): qHTS profiling for inhibitors of Plasmodium falciparum proliferation (AID 504749); also: nearly all actives have a fitted effect of over 60% in size
What all share (settings): P. falciparum in erythrocytes, SYBR Green DNA, 72 h; series mostly up to 28.7 µM
For orientation: Quantitative high-throughput screening tests each substance at several concentrations.

One assay has as its system CP215. A digest of the protocol:
(§1)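 P. falciparum-infected erythrocytes (0.3% parasitemia, 2.5% hematocrit final) were exposed to compounds for 72 h at 37 C in 5% CO2, then lysed with SYBR Green buffer overnight at room temperature; parasite DNA fluorescence was normalized to artemisinin and DMSO controls.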

The next assay relates to CP217. The method in brief:
as §1

Another assay concerns CP237. The method in brief:
as §1

For a further assay, the system named is CP238. The method in brief:
as §1

For another assay, the system named is CP247. The method in brief:
as §1

The next assay has as its system CP250. A digest of the protocol: as §1
Another assay relates to CP252. A digest of the protocol:
as §1

The test system of another assay is CP256. The method in brief:
as §1

The subject of a further assay is CP260. A digest of the protocol: as §1
Another assay has as its system CP262. A digest of the protocol: as §1
A further assay deals with CP265. A digest of the protocol:
as §1

A further assay has as its system CP266. The method in brief: as §1
In the next assay the test system is CP268. The method in brief: as §1
A further assay relates to CP269. A digest of the protocol: as §1
Another assay concerns CP286. A digest of the protocol:
as §1

For a further assay, the system named is CP291. A digest of the protocol:
as §1

The next assay has as its system CP297. The method in brief: as §1
The next assay relates to CP305. A digest of the protocol: as §1
The subject of the next assay is CP315. A digest of the protocol:
as §1

Another assay has as its system CP325. A digest of the protocol: as §1

Results filed as inconclusive are left out. Calls of active or inactive are those of the source. Calls follow the shape of the dose curve; as a rule, active = well fitted inhibition curve with a large enough effect; inconclusive = small, poorly fitted or top-dose-only effect; inactive = flat fitted curve, though single readings scatter.
Potency is read from the fitted curve at half-maximal effect.

`CC(=O)Oc1c(C)cc(OCC(O)CNC(C)C)c(C)c1C` (stereo not given): the Potency entry with CP215, in the assay with CP217, with CP237, in the assay on CP238, in the assay with CP247 and with CP250 was “inactive” each time. Besides, the Potency result in the assay on CP252, with CP256, in the assay on CP260, in the assay with CP262, with CP265 and with CP266 was “inactive” throughout. Besides, the Potency result in the assay with CP268, in the assay with CP269, with CP286, in the assay with CP291, in the assay with CP297 and in the assay on CP305 was “inactive” in each case. In addition, the Potency result in the assay on CP315 and in the assay with CP325 was “inactive” throughout.

As for `CCCCCCCCCCCC[n+]1ccc2ccccc2c1`, the Potency in the assay with CP215 was 1070 nM (active); in the assay with CP217 it was 891 nM (active); with CP237, 631 nM (active); with CP238, 631 nM (active); in the assay with CP247 it was 891 nM (active); in the assay on CP250 it was 1120 nM (active). The Potency in the assay on CP252 was 708 nM (active); in the assay on CP256, 562 nM (active); with CP260, 631 nM (active); with CP262, 379 nM (active); in the assay with CP265, 1120 nM (active); in the assay with CP266, 1690 nM (active). In addition, the Potency is 1350 nM (active) in the assay with CP268; 757 nM (active) in the assay on CP269; 224 nM (active) in the assay with CP286; 1200 nM (active) with CP291; 1070 nM (active) in the assay with CP297; 757 nM (active) with CP305. The results for the Potency with CP315 and in the assay on CP325 were 1070 nM (active) and 1200 nM (active), respectively.

As to `CO[C@H]1C[C@@H]2CC[C@@H](C)[C@@](O)(O2)C(=O)C(=O)N2CCCC[C@H]2C(=O)O[C@H]([C@H](C)C[C@@H]2CC[C@@H](OCCO)[C@H](OC)C2)CC(=O)[C@H](C)/C=C(\C)[C@@H](O)[C@@H](OC)C(=O)[C@H](C)C[C@H](C)/C=C/C=C/C=C/1C`, the Potency with CP215 was 1690 nM (active); in the assay on CP217, 1000 nM (active); in the assay on CP237, 2000 nM (active); in the assay with CP238 it was 2820 nM (active); with CP247, 1260 nM (active); with CP250, 3160 nM (active). In addition, the Potency is 1260 nM (active) in the assay on CP252; 3550 nM (active) in the assay with CP256; 2000 nM (active) in the assay on CP260; 3010 nM (active) in the assay on CP262; 1120 nM (active) in the assay on CP265; 6010 nM (active) in the assay with CP266. The Potency is 4260 nM (active) in the assay on CP268; 4260 nM (active) in the assay with CP269; 3160 nM (active) with CP286; 4260 nM (active) with CP291; 3790 nM (active) in the assay with CP297; 4780 nM (active) with CP305. The Potency is 4260 nM (active) in the assay with CP315 and 4780 nM (active) in the assay with CP325.

Consider `CC(C(=O)O)c1ccc(N2Cc3ccccc3C2=O)cc1` (stereo not given), for which the Potency entry in the assay with CP215, in the assay on CP217, in the assay with CP237, with CP238, in the assay on CP247 and with CP250 was “inactive” in each case. Moreover, the Potency result with CP252, in the assay on CP256, in the assay on CP260, with CP262, in the assay with CP265 and in the assay with CP266 was “inactive” throughout. Further, the Potency entry in the assay with CP268, with CP269, in the assay with CP286, in the assay on CP291, with CP297 and in the assay with CP305 was “inactive” throughout. The Potency result in the assay on CP315 and with CP325 was “inactive” each time.

For `CCCCCCCC/C=C\CCCCCCCC(=O)O`, the Potency entry with CP215, in the assay with CP217, with CP237, in the assay on CP238, with CP247 and with CP250 was “inactive” each time. Also, the Potency result in the assay with CP252, with CP256, with CP260, with CP262, with CP265 and in the assay with CP266 was “inactive” throughout. In addition, the Potency result in the assay with CP268, in the assay on CP269, in the assay with CP286, with CP291, with CP297 and in the assay on CP305 was “inactive” in each case. The Potency result in the assay on CP315 and in the assay with CP325 was “inactive” each time.

Consider `COCC(=O)Nc1cc(Sc2ccccc2)ccc1N=C(NC(=O)OC)NC(=O)OC`, for which the Potency result in the assay on CP215, in the assay on CP217, in the assay with CP237, with CP238, in the assay on CP247 and in the assay on CP250 was “inactive” each time. Moreover, the Potency result in the assay with CP252, in the assay on CP256, in the assay on CP260, in the assay on CP262, with CP265 and in the assay with CP266 was “inactive” each time. Also, the Potency result in the assay on CP268, in the assay on CP269, in the assay with CP286, in the assay with CP291, in the assay with CP297 and in the assay on CP305 was “inactive” each time. For the same molecule, the Potency entry in the assay with CP315 and in the assay with CP325 was “inactive” in each case.

For the molecule `Cc1ccccc1`, the Potency result in the assay on CP215, with CP217, with CP237, in the assay on CP238, with CP247 and in the assay with CP250 was “inactive” in each case. In addition, the Potency result in the assay on CP252, in the assay with CP256, in the assay with CP260, in the assay on CP262, in the assay on CP265 and in the assay with CP266 was “inactive” in each case. Moreover, the Potency entry in the assay on CP268, in the assay on CP269, with CP286, in the assay on CP291, in the assay with CP297 and in the assay on CP305 was “inactive” throughout. Besides, the Potency entry with CP315 and in the assay with CP325 was “inactive” throughout.

Turning to `COC(F)(F)C(Cl)Cl`, the Potency entry with CP215, in the assay on CP217, in the assay with CP237, with CP238, in the assay with CP247 and in the assay with CP250 was “inactive” each time. The Potency result in the assay on CP252, in the assay with CP256, with CP260, in the assay on CP262, in the assay on CP265 and in the assay with CP266 was “inactive” throughout. Further, the Potency result in the assay on CP268, in the assay with CP269, in the assay with CP286, in the assay on CP291, with CP297 and in the assay with CP305 was “inactive” in each case. The Potency result with CP315 and in the assay on CP325 was “inactive” throughout.

On to `CCCC(=O)O[C@]1(C(=O)CCl)[C@H](C)C[C@@H]2[C@H]3CCC4=CC(=O)C=C[C@]4(C)[C@@]3(F)C(=O)C[C@@]21C`, for which the Potency was 3790 nM (active) with CP215; 3160 nM (active) in the assay with CP217; 3550 nM (active) in the assay with CP237; 3980 nM (active) in the assay on CP238; 2000 nM (active) with CP247; 1580 nM (active) in the assay on CP250. For the same molecule, the Potency with CP252 was 3160 nM (active); in the assay with CP256, 794 nM (active); in the assay with CP260 it was 2820 nM (active); in the assay with CP262 it was 1690 nM (active); in the assay with CP265, 2820 nM (active); with CP266 it was 3380 nM (active). For the same molecule, the Potency in the assay on CP268 is 4260 nM (active); with CP269 it was 4260 nM (active); in the assay on CP286, 2820 nM (active); with CP291, 4260 nM (active); in the assay on CP297, 1900 nM (active); in the assay on CP305, 4260 nM (active). Besides, the Potency in the assay on CP315 was 3790 nM (active); in the assay on CP325, 4260 nM (active).

As to `CC(C)(C)C(=O)OCOC(=O)[C@@H]1N2C(=O)[C@@H](N=CN3CCCCCC3)[C@H]2SC1(C)C`, the Potency result with CP215, with CP217, in the assay with CP237, with CP238, with CP247 and in the assay on CP250 was “inactive” in each case. In addition, the Potency entry in the assay on CP252, with CP256, with CP260, in the assay on CP262, in the assay on CP265 and in the assay on CP266 was “inactive” in each case. The Potency result in the assay with CP268, in the assay on CP269, in the assay on CP286, in the assay on CP291, with CP297 and with CP305 was “inactive” throughout. Besides, the Potency entry in the assay on CP315 and in the assay on CP325 was “inactive” each time.

For `COC(=O)[C@H]1[C@H]2C[C@@H]3c4[nH]c5ccccc5c4CCN3C[C@H]2C[C@@H](OC(=O)c2cc(OC)c(OC)c(OC)c2)[C@@H]1OC`, the Potency with CP215 is 757 nM (active); with CP217, 355 nM (active); in the assay on CP237, 126 nM (active); in the assay on CP238 it was 355 nM (active); with CP247, 398 nM (active); in the assay on CP250 it was 447 nM (active). For the same molecule, the Potency in the assay on CP252 is 398 nM (active); in the assay on CP256, 398 nM (active); in the assay with CP260, 282 nM (active); with CP262, 1200 nM (active); in the assay with CP265 it was 398 nM (active); in the assay on CP266, 1070 nM (active). For the same molecule, the Potency was 601 nM (active) in the assay with CP268; 675 nM (active) in the assay with CP269; 282 nM (active) in the assay on CP286; 675 nM (active) in the assay on CP291; 190 nM (active) with CP297; 849 nM (active) in the assay with CP305. The Potency with CP315 was 849 nM (active); with CP325 it was 757 nM (active).
